Screening data as filed in PubChem BioAssay.
AMA1-RON2 inh: qHTS for Inhibitors of AMA1-RON; Towards Development of Antimalarial Drug Lead: Primary Screen. Plasmodium falciparum AMA1 (3D7) - RON2 peptide interaction. AlphaScreen AMA1-biotinylated RON2 peptide binding. Potency, µM (doses to about 58.2 µM), for the others: top-dose activity change, negative = inhibition, actives largely listed as inhibitors. 360,000 compounds, 0.2% hits;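 also: potency is read from the fitted curve at half-maximal effect; 0% = vehicle wells and -100% = peptide control; nearly all actives have a fitted effect of over 45% in size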
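AMA1 (3D7) with his tag at 25 nM final met compounds first, then biotinylated RON2 peptide at 25 nM; detection used donor plus acceptor beads, 10 µg/mL apiece, read by AlphaScreen after 30 min at room temperature.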
SARS PLpro yeast: qHTS of Yeast-based Assay for SARS-CoV PLP; AID 485353, 2010; Potency, µM (series often up to 32.9 µM), inactives show at the highest dose activity, positive = growth rescue, most hits filed as activators; 330,000 compounds, 0.19% hits; S. cerevisiae expressing SARS-CoV PLpro, growth rescue; calls by dose curve; also: potency is read from the fitted curve at half-maximal effect; 0% is about no effect; nearly all actives have a fitted effect of over 55% in size
Pf growth 48h: Primary qHTS for delayed death inhibitors of the malarial parasite plastid, 48 hour incubation | P. falciparum luciferase growth in erythrocytes, 48 h | Potency, µM (titrated, usually from 28.7 µM), without a hit: at the highest dose activity change, negative = inhibition, actives largely listed as inhibitors | 310,000 compounds, 5.9% hits | AID 504832, 2011; also: potency is read from the fitted curve at half-maximal effect; % is scaled to controls: 0 for no effect and ±100 for the full control effect
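First compound was added to culture medium, then infected red cells at 0.1% parasitemia and 2% hematocrit (final). After incubation at 37 C under 5% CO2, luciferase detection reagent was dispensed and light output recorded.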
Shiga inhibitor: A qHTS for Small Molecule Inhibitors of Shiga Toxin | inhibition, % at 38.7 µM | 290,000 compounds, 9.2% hits | Vero cells, Shiga toxin protein synthesis inhibition reporter; in the data active = inhibition mostly above about 28%, no sharp cut-off; inactive = mostly below about 43%; also: 0% is about no effect
Cycloheximide cs: Cycloheximide Counterscreen for Small Molecule Inhibitors of Shiga Toxin | cell reporter, cycloheximide protein synthesis inhibition counterscreen | max response, % | 300,000 compounds, 12% hits | AID 2314, 2010; in the data active = max response mostly above about 13%, no sharp cut-off; inactive = mostly below about 14%; also: read at 38.3 µM for the half of the compounds with a filed dose; 0% is about no effect
Pf growth 96h: Primary qHTS for delayed death inhibitors of the malarial parasite plastid, 96 hour incubation | AID 504834, 2011 | P. falciparum luciferase reporter growth, 96 h | 320,000 compounds, 6.9% hits | Potency, µM (highest dose often 28.7 µM), for the others: at the top dose activity change, negative = inhibition, actives largely listed as inhibitors; also: potency is read from the fitted curve at half-maximal effect; % is scaled to controls: 0 for no effect and ±100 for the full control effect
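Erythrocytes infected with luciferase-expressing P. falciparum were dispensed at 2% hematocrit and 0.05% parasitemia (final), then incubated with compounds 96 hours at 37 C in 5% CO2. Luminescence after detection reagent addition reported growth.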
* hit, by the source's call; [ ] = another dose, or the depositor's remark. Only some compounds are listed: those with a hit (about 19% of all), similar ones and a draw of the others. Unless noted, calls follow the shape of the dose curve; as a rule, active = well fitted curve in the direction sought with a large enough effect; inconclusive = small, poorly fitted or top-dose-only effect, or another doubt; inactive = no such curve, though single readings can be large; an effect the other way counts as inactive or inconclusive.

What do the screens show for `Cc1ccc(-c2cc(C(=O)Nc3cc(C)ccc3O)no2)cc1`?
AMA1-RON2 inh: 11.3%; SARS PLpro yeast: inconclusive; Pf growth 48h: 486.7%; Shiga inhibitor: 20.1; Cycloheximide cs: 12.0; Pf growth 96h: -25.1%

What do the screens show for `CCCCOCCCNC(=O)C[C@@H]1C[C@@]2(C(=O)OC)CC(C)(C)CC=C2N(CCc2ccc(OC)c(OC)c2)C1=O`?
AMA1-RON2 inh: -5.0%

How did Cc1ccc2c(c1)N(C(=O)CCC(=O)NCc1cccnc1)CC(C)O2 (stereo not drawn) do in these assays?
AMA1-RON2 inh: 11.8%; SARS PLpro yeast: -9.8%; Pf growth 48h: -8.6%; Shiga inhibitor: 1.6; Cycloheximide cs: -3.7; Pf growth 96h: 13.1µM*

What do the screens show for `CC1NC2(C(=O)N(Cc3ccccc3)c3ccccc32)C2C(=O)N(c3ccccc3)C(=O)C12` (stereo not drawn)?
AMA1-RON2 inh: -4.1%; SARS PLpro yeast: 10.4%; Pf growth 48h: inconclusive; Shiga inhibitor: 7.6; Cycloheximide cs: 12.0; Pf growth 96h: 11.7µM*

What do the screens show for `CC[C@@]1(c2ccccc2)C(=O)N(C(=O)OC)N1C(=O)OC`?
AMA1-RON2 inh: 2.1%; SARS PLpro yeast: 4.0%; Pf growth 48h: 1.2%; Shiga inhibitor: 2.7; Cycloheximide cs: 4.8; Pf growth 96h: 63.5%

How did Cc1cc(C)c(NC(=O)CN2C(=O)NC3(CCCCC3)C2=O)c(Cl)c1 do in these assays?
AMA1-RON2 inh: 6.9%; SARS PLpro yeast: 1.6%; Pf growth 48h: 0.0%; Shiga inhibitor: 19.7; Cycloheximide cs: -3.4; Pf growth 96h: 13.1µM*

What do the screens show for `CC(C)(C)C(=O)OCOC(=O)[C@@H]1N2C(=O)[C@@H](NC(=O)[C@H](N)c3ccccc3)[C@H]2SC1(C)C`?
Pf growth 48h: -16.6%[12.8 µM]; Pf growth 96h: -26.1%[12.8 µM]

What do the screens show for `O=C(c1ccco1)N1CCN(Cc2cc(=O)c(OCc3ccccc3)co2)CC1`?
AMA1-RON2 inh: 17.1%; SARS PLpro yeast: -1.6%; Pf growth 48h: 31.2%; Pf growth 96h: inconclusive

How did C[N+](C)(C)CCN1CCc2ccccc21 do in these assays?
AMA1-RON2 inh: -1.8%

What do the screens show for `O=c1c(-c2ccc(Br)cc2)coc2c(CN3CCOCC3)c(O)ccc12`?
AMA1-RON2 inh: -3.6%; SARS PLpro yeast: -5.3%; Pf growth 48h: 2.62µM*; Shiga inhibitor: 35.2*; Cycloheximide cs: 22.4*; Pf growth 96h: inconclusive

How did CCCCn1c(-c2ccc(OC)cc2)nc2c(=O)n(C)c(=O)[nH]c21 do in these assays?
AMA1-RON2 inh: 24.7%; SARS PLpro yeast: 0.6%; Pf growth 48h: -11.9%[0.00184 µM]; Shiga inhibitor: 6.2; Cycloheximide cs: -5.7; Pf growth 96h: 1.65µM*

Results for CCCOC(=O)/C(=C\C=C\c1ccccc1)NC(=O)c1ccccc1 ?
AMA1-RON2 inh: 12.0%; SARS PLpro yeast: -1.6%; Pf growth 48h: -16.3%; Shiga inhibitor: 15.4; Cycloheximide cs: 16.2*; Pf growth 96h: 19.4%

What do the screens show for `CCC(C)(C(=O)NC1CCCC1)N(Cc1cccs1)C(=O)c1ccccn1` (stereo not drawn)?
AMA1-RON2 inh: 1.3%; SARS PLpro yeast: -0.2%; Pf growth 48h: 9.2%; Shiga inhibitor: -14.8; Cycloheximide cs: 10.4; Pf growth 96h: 2.94µM*

Results for COc1cccc(Oc2ccc(C(F)(F)F)cc2N)c1 ?
AMA1-RON2 inh: -0.8%; SARS PLpro yeast: 7.1%; Pf growth 48h: 52.2%; Shiga inhibitor: 86.9*; Cycloheximide cs: 28.9*; Pf growth 96h: 46.1%

What do the screens show for `OCCC1CN(CC2CC2)CCN1Cc1ccc(F)c(F)c1` (stereo not drawn)?
AMA1-RON2 inh: 10.0%; SARS PLpro yeast: inconclusive; Pf growth 48h: 35.2%; Shiga inhibitor: -4.5; Cycloheximide cs: 0.9; Pf growth 96h: 13.1µM*

Results for COc1cc(/C=C(\C#N)c2ccccn2)ccc1OCC(=O)Nc1c(Cl)cccc1Cl ?
AMA1-RON2 inh: -0.4%; SARS PLpro yeast: 6.9%; Pf growth 48h: -26.4%; Shiga inhibitor: 8.9; Cycloheximide cs: -0.9; Pf growth 96h: -12.6%

How did COc1ccccc1Cn1c(=S)[nH]c2cc(C(=O)NCCN3CCOCC3)ccc2c1=O do in these assays?
AMA1-RON2 inh: 34.9%; SARS PLpro yeast: -10.5%; Pf growth 48h: 10.4µM*; Shiga inhibitor: -2.0; Cycloheximide cs: 3.8; Pf growth 96h: -93.0%

Results for CC(C)c1nnc(NC(=O)c2cccnc2)s1 ?
AMA1-RON2 inh: -18.0%; SARS PLpro yeast: 7.0%; Pf growth 48h: 105.1%; Shiga inhibitor: 29.0; Cycloheximide cs: 30.7*; Pf growth 96h: 41.4%

Results for O=C(Nc1nnc(Cc2ccc(F)cc2)s1)Nc1ccccc1F ?
AMA1-RON2 inh: 9.8%; SARS PLpro yeast: 5.9%; Pf growth 48h: -4.5%; Shiga inhibitor: -3.5; Cycloheximide cs: -1.7; Pf growth 96h: 11.7µM*

What do the screens show for `CCOc1ccccc1N1CC(C(=O)N(Cc2nnc(-c3ccccc3Cl)o2)C2CC2)CC1=O` (stereo not drawn)?
AMA1-RON2 inh: 47.7%; SARS PLpro yeast: -5.0%; Pf growth 48h: inconclusive; Pf growth 96h: 9.28µM*

What do the screens show for `COc1cccc(NC=C2C(=O)OC3(CCCCC3)OC2=O)c1`?
AMA1-RON2 inh: 4.9%; SARS PLpro yeast: -22.0%; Pf growth 48h: 28.6%; Shiga inhibitor: 67.5; Cycloheximide cs: 19.9; Pf growth 96h: 28.8%

What do the screens show for `CC1CCCCN1C(=O)C1COc2ccccc2O1` (stereo not drawn)?
AMA1-RON2 inh: -22.6%; SARS PLpro yeast: -1.8%; Pf growth 48h: -7.3%; Shiga inhibitor: -3.1; Cycloheximide cs: 20.5; Pf growth 96h: 7.4%

Results for Cc1ccc(NC(=O)COC(=O)C2CC2(Cl)Cl)cc1C (stereo not drawn) ?
AMA1-RON2 inh: -1.6%; SARS PLpro yeast: -0.1%; Pf growth 48h: 19.7%; Shiga inhibitor: 59.5; Cycloheximide cs: 31.1*; Pf growth 96h: 49.0%

Results for CCCn1cc(SCC(=O)NCc2ccco2)c2ccccc21 ?
AMA1-RON2 inh: -2.7%; SARS PLpro yeast: -5.0%; Pf growth 48h: 2.08µM*; Shiga inhibitor: 15.6; Cycloheximide cs: 8.7; Pf growth 96h: 6.57µM*

Results for COCCCNC(=O)c1ccc(N2CCCC2)c(NS(=O)(=O)c2ccc(C)cc2)c1 ?
AMA1-RON2 inh: -1.9%; SARS PLpro yeast: 1.9%; Pf growth 48h: inconclusive; Shiga inhibitor: 43.8; Cycloheximide cs: 11.1; Pf growth 96h: 9.8%

What do the screens show for `Cc1ccc(S(=O)(=O)CCC(=O)OC(C)C(=O)Nc2ccc(N3CCOCC3)cc2)cc1` (stereo not drawn)?
AMA1-RON2 inh: -3.5%; SARS PLpro yeast: -1.7%; Pf growth 48h: 51.4%; Pf growth 96h: 46.3%

How did O=[N+]([O-])c1ccccc1S(=O)(=O)N(CC1CO1)c1ccccc1 (stereo not drawn) do in these assays?
AMA1-RON2 inh: -15.7%; SARS PLpro yeast: 1.4%; Pf growth 48h: 7.0%; Shiga inhibitor: 1.5; Cycloheximide cs: -1.5; Pf growth 96h: 36.8%
